Results published in the supplement of paper PMC12067093, “Discovery and optimisation of a covalent ligand for TRIM25 and its application to targeted protein ubiquitination” (Chemical Science, 2025).
The full data set covers some 21,000 targets. This sample favours those with the largest changes.

Target: WDR43_Q15061_158_HIVEWNVQTCK (UniProt Q15061)
Assay: probe-labelled cysteine peptide fold change vs DMSO (competition) (log2 fold change); higher = less target engagement (more negative = stronger competition)
Details: THP-1, incubation time: 4 h
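Note: competitive profiling in live THP-1 cells: cysteine peptides tagged with an iodoacetamide desthiobiotin (IA-DTB) probe, intensity after compound treatment relative to DMSO-treated cells.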

Chain of WDR43_Q15061_158_HIVEWNVQTCK (Q15061 whole entry, looked up): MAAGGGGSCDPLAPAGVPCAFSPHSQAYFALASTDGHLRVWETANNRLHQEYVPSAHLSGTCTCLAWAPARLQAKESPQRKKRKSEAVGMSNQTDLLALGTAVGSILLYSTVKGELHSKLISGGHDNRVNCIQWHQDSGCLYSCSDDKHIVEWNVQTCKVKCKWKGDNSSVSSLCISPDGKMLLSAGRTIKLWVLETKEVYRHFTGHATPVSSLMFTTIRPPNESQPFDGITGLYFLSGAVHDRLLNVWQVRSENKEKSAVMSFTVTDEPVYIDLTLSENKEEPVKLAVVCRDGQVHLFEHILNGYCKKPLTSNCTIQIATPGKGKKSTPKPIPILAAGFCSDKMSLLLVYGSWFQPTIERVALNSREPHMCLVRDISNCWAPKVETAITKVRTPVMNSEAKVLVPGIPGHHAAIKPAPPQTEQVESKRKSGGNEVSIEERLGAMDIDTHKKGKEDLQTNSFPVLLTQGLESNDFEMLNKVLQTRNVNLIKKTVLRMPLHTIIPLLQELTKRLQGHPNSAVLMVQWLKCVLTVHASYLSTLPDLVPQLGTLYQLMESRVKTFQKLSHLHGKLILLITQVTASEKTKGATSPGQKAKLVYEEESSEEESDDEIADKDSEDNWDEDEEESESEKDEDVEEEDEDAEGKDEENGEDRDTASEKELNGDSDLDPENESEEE

Cc1cc(C(=O)N2CCCN(C(=O)CCl)CC2)ccc1-c1ccccc1 [compound 10]
probe-labelled cysteine peptide fold change (10 µM): -0.0124
probe-labelled cysteine peptide fold change (50 µM): -0.0233
